Screens (PubChem)
The list is not random: actives were taken first. Their share in the collection is about 3.4%.
TEAD-YAP block – TEAD-YAP interaction inhibition | HEK-TIYL cells, TEAD-Gal4/YAP UAS-luciferase luminescence | inhibition, % at 9.12 µM | hit rate 1.4% among 640,000; in the data active = inhibition above about 32%;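 note: 0% = median of test compound wells and 100% = reference inhibitor wells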
FBW7 act – activators of human E3 ligase FBW7; AlphaScreen FBW7–phospho-cyclin E peptide binding, activator screen; normalized activity (activation), % at 26.1 µM; hit rate 0.13% among 650,000; Q969H0; in the data active = normalized activity above about 1.9%;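 note: purified mutant Fbw7 with reduced substrate affinity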
GPR151 activ – activates the human receptor GPR151 | Q8TDV0 | PathHunter beta-arrestin GPR151 cells, luminescence | hit rate 1% among 650,000 | activation, % at 11.2 µM; in the data active = activation above about 4.9%;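 note: 0% = median of compound wells and 100% = cells with positive control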
MITF primary – inhibitors of human MITF; AID 1259374; inhibition, % at 2.6 µM; AlphaScreen MITF homodimerization, bead proximity signal; hit rate 0.91% among 650,000; in the data active = inhibition above about 50%;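 note: 0% = vehicle wells with protein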
GPR151 confirm – confirmation of human GPR151 activators; shares compounds with GPR151 activ; GPR151 PathHunter beta-arrestin cells, luminescence, 90 min; % of EA-reagent control over plate median; activation, % at 11.2 µM; 6,700 tested, under 10 active;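 active = mean percent activation across replicates above the confirmation screen cutoff of 4.91%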
GPR119 ag – activates human GPR119 in a GPR151 counter-screen | hit rate 0.3% among 6,700 | shares compounds with GPR151 activ | AID 1508611 | GPR119 PathHunter beta-arrestin cells, luminescence, 90 min; 0 = compound-well median, 100 = enzyme-acceptor control | activation, % at 11.2 µM;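 active = mean percent activation in the counterscreen above 29.09%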;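 note: counterscreen on off-target GPR119 to flag nonselective hits from the GPR151 activator screen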
Target sequence (Q8TDV5 whole entry, looked up): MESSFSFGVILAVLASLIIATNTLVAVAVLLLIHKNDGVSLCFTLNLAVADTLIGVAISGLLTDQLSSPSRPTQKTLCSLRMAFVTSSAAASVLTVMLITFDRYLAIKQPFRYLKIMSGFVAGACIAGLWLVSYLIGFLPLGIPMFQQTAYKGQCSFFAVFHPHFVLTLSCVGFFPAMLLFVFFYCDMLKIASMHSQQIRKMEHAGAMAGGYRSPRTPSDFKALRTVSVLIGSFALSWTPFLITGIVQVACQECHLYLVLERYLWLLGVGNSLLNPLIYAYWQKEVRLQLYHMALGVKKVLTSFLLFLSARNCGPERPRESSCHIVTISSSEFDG
Numbers without * were called inactive; ! = not active in a repeat.

How did CSc1ccc(CC2(CCC(=O)N(C)C3CCOCC3)CCC(=O)N2)cc1 (stereo unspecified) do in these assays?
TEAD-YAP block: 11.5; FBW7 act: 0.6; GPR151 activ: -1.0; MITF primary: 3.1

Results for COc1ccc(C(=O)N2CCN(S(=O)(=O)c3cc4c5c(c3)CCC(=O)N5CCC4)CC2)cc1 ?
TEAD-YAP block: 6.5; FBW7 act: -0.1; GPR151 activ: 5.7*; MITF primary: 2.4; GPR151 confirm: -0.1; GPR119 ag: -0.1

Results for O=C(Nc1ccc(Cl)c(NC(=O)c2ccccc2)c1)c1ccc([N+](=O)[O-])cc1 ?
TEAD-YAP block: -1.7; FBW7 act: -0.3; GPR151 activ: -0.3; MITF primary: -6.2

Results for O=C(Nc1ccc([N+](=O)[O-])cc1Cl)c1cnn2cc(Br)cnc12 ?
TEAD-YAP block: 0.3; FBW7 act: 0.3; GPR151 activ: 7.2*; MITF primary: 2.5; GPR151 confirm: -0.6; GPR119 ag: 5.9

Results for CCCCOc1ccc(/C=C2\C(=O)ON=C2c2ccc(Cl)cc2)cc1 ?
TEAD-YAP block: 8.9; FBW7 act: 0.2; GPR151 activ: -0.6; MITF primary: 23.6

Results for O=C(CCN1C(=O)/C(=C\c2cccs2)SC1=S)N1CCCC1 ?
TEAD-YAP block: 21.4; FBW7 act: -0.8; GPR151 activ: 6.0*; MITF primary: 5.5; GPR151 confirm: -0.7; GPR119 ag: -7.8

How did O=C(NN1CCOCC1)c1ccc(Br)s1 do in these assays?
TEAD-YAP block: -2.8; FBW7 act: 0.1; GPR151 activ: -0.1; MITF primary: 5.9

How did O=C(Nc1ccccc1Cl)C1CCCCC1 do in these assays?
TEAD-YAP block: -1.4; FBW7 act: 0.0; GPR151 activ: -0.3; MITF primary: 16.3

What do the screens show for `Cc1ccc(O)c(NC(=O)c2cnn3cc(Br)cnc23)c1`?
TEAD-YAP block: 2.4; FBW7 act: 0.8; GPR151 activ: 7.5*; MITF primary: 0.6; GPR151 confirm: 1.0; GPR119 ag: 4.0

How did COc1ccc(C)cc1S(=O)(=O)N1CCC(C(=O)Nc2cccc(C(C)=O)c2)CC1 do in these assays?
TEAD-YAP block: 5.5; FBW7 act: -0.2; GPR151 activ: 6.1*; MITF primary: -6.7; GPR151 confirm: 0.7; GPR119 ag: 12.9

Results for CC(Oc1cccc(Cl)c1)C(=O)Nc1cccc(F)c1 (stereo unspecified) ?
TEAD-YAP block: 2.4; FBW7 act: 0.3; GPR151 activ: 0.2; MITF primary: 19.7

Results for CCOC(=O)CNC(=O)Cn1cnc2c(nnn2Cc2ccc(Cl)cc2)c1=O ?
TEAD-YAP block: 1.9; FBW7 act: -0.4; GPR151 activ: -0.4; MITF primary: -10.2

Results for O=c1[nH]c(=O)c2cc([N+](=O)[O-])cc([N+](=O)[O-])c2[nH]1 ?
TEAD-YAP block: 11.8; FBW7 act: 0.1; GPR151 activ: -0.2; MITF primary: 1.5

Results for O=C(Nc1ccc(Cl)cn1)c1ccccc1Cl ?
TEAD-YAP block: -69.4; FBW7 act: 0.2; GPR151 activ: -3.8; MITF primary: 5.7

Results for COC(=O)c1ccc(-n2nnnc2SCC(=O)N2CCOCC2)cc1 ?
TEAD-YAP block: -4.8; FBW7 act: -0.1; GPR151 activ: 4.9*; MITF primary: 3.0; GPR151 confirm: 1.1; GPR119 ag: 20.9

How did COc1ccc(C(=O)NNC(=O)CSc2ncn[nH]2)cc1 do in these assays?
TEAD-YAP block: 2.1; FBW7 act: -0.1; GPR151 activ: 11.4*; MITF primary: 15.2; GPR151 confirm: 0.0; GPR119 ag: -2.1

Results for O=S(=O)(c1cccc2cnccc12)N1CCCNCC1 ?
TEAD-YAP block: 13.6; FBW7 act: -0.2; GPR151 activ: 9.3*!; MITF primary: 0.3; GPR151 confirm: 0.6; GPR119 ag: -2.3

What do the screens show for `CCOc1ccc2nc(SCC(=O)Nc3ccc4c(c3)OCCO4)c(C#N)cc2c1`?
TEAD-YAP block: 4.9; FBW7 act: -0.1; GPR151 activ: 6.4*; MITF primary: 5.5; GPR151 confirm: 0.1; GPR119 ag: -10.5

What do the screens show for `N#CC1=C(N)N(c2ccc(F)cc2)C2=C(C(=O)CCC2)C1c1ccc(F)cc1` (stereo unspecified)?
TEAD-YAP block: -1.4; FBW7 act: 0.2; GPR151 activ: 0.1; MITF primary: 8.0

What do the screens show for `O=C(O)CSc1nc2ccccc2n1CCOc1ccccc1`?
TEAD-YAP block: 4.9; FBW7 act: -0.1; GPR151 activ: 6.4*; MITF primary: -2.3; GPR151 confirm: 0.0; GPR119 ag: 3.2

How did Cc1c(S(=O)(=O)N2CCN(c3ccccc3)CC2)c(=O)n(C)c(=O)n1C do in these assays?
TEAD-YAP block: 8.3; FBW7 act: -0.4; GPR151 activ: 8.2*; MITF primary: 7.5; GPR151 confirm: 1.1; GPR119 ag: 4.5

How did Cc1cc(Cl)ccc1NC(=O)/C(=C/c1cccc([N+](=O)[O-])c1)NC(=O)c1cccs1 do in these assays?
TEAD-YAP block: 0.4; FBW7 act: 0.0; GPR151 activ: -0.7; MITF primary: 5.3

Results for O=C(NCc1cccc(Cl)c1)NCc1noc2ccccc12 ?
TEAD-YAP block: -21.4; FBW7 act: 0.0; GPR151 activ: 6.5*; MITF primary: -11.9; GPR151 confirm: 0.2; GPR119 ag: 1.6

How did Cc1sc2ncn(CC(=O)NCC(=O)NCc3ccccn3)c(=O)c2c1C do in these assays?
TEAD-YAP block: -1.6; FBW7 act: 0.1; GPR151 activ: -0.6; MITF primary: 14.3

What do the screens show for `CCCN1C(=O)CC(c2ccco2)Sc2ccccc21` (stereo unspecified)?
TEAD-YAP block: 1.4; FBW7 act: 0.1; GPR151 activ: 5.3*; MITF primary: 4.2; GPR151 confirm: -0.7; GPR119 ag: -0.9

How did O=S(=O)(c1ccc(F)cc1)N1CCN(CC(O)COC2CCCc3ccccc32)CC1 (stereo unspecified) do in these assays?
TEAD-YAP block: -3.5; FBW7 act: -0.3; GPR151 activ: 1.0; MITF primary: 20.0

How did COc1ccc([N+](=O)[O-])cc1/C=N/N(CCO)C1=NS(=O)(=O)c2ccccc21 do in these assays?
TEAD-YAP block: -3.2; FBW7 act: 0.0; GPR151 activ: 2.1; MITF primary: 14.5

How did O=C(Nc1sc2c(c1C(=O)NCc1ccco1)CCC2)c1ccccc1F do in these assays?
TEAD-YAP block: -1.4; FBW7 act: 0.2; GPR151 activ: -0.7; MITF primary: 1.4

How did COc1ccc(Br)cc1S(=O)(=O)N1CCN(c2ccc(N3CCCC3)nn2)CC1 do in these assays?
TEAD-YAP block: 6.5; FBW7 act: -0.1; GPR151 activ: 7.7*; MITF primary: 2.6; GPR151 confirm: 0.6; GPR119 ag: 3.4

How did O=C(COc1ncnc2ccc(Br)cc12)Nc1ccc(F)c([N+](=O)[O-])c1 do in these assays?
TEAD-YAP block: -2.2; FBW7 act: 0.0; GPR151 activ: 5.2*; MITF primary: 6.2; GPR151 confirm: -0.9; GPR119 ag: -10.0
